Inconclusive results are not listed. Where a call stands in place of a potency, no number is given. The source made the active and inactive calls. Calls follow the shape of the dose curve; as a rule, active = well fitted inhibition curve with a large enough effect; inconclusive = small, poorly fitted or top-dose-only effect; inactive = flat fitted curve, though single readings scatter.
Potency is read from the fitted curve at half-maximal effect.

The target of the assay is Phospholipid hydroperoxide glutathione peroxidase GPX4 (Homo sapiens) (UniProt P36969). Put plainly: Primary qHTS Assay for Inhibitors of Recombinant Selenoprotein Glutathione Peroxidase 4 (GPX4) (AID 1845192). Also: nearly all actives have a fitted effect of over 65% in size. The settings on record: recombinant GPX4, GR-coupled NADPH fluorescence, 15 min; series mostly up to 50 µM. From the text: Assay Provider: Elias S.J. Arner MD PhD.
Chain of Phospholipid hydroperoxide glutathione peroxidase GPX4 (Homo sapiens) (P36969 whole entry, looked up): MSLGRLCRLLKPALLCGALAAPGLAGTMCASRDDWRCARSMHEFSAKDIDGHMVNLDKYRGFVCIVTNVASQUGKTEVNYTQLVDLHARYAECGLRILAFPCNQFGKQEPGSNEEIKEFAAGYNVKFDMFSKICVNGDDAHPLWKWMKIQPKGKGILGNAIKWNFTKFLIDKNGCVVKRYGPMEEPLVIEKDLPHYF
Department of Medical Biochemistry and Biophysics
Karolinska Institutet, Solna, Stockholm, Sweden
Selenoprotein glutathione peroxidases (GPX), like the ubiquitously expressed GPX1 and the ferroptosis modulator GPX4, enact their antioxidant activities by reducing hydroperoxides using glutathione. […] GPX1 and GPX4 inhibitors have thus shown promise as anti-cancer agents. Existing inhibitors are often promiscuous, or modulate GPX activity only indirectly, so novel direct inhibitors identified through screening against GPX1 and GPX4 could be valuable. Here, we developed optimized glutathione reductase (GR)-coupled GPX assays for the biochemical high-throughput screen (HTS) of almost 12,000 compounds with known mechanisms of action. Initial hits were triaged using a GR counter-screen, assessed for isoform specificity using a separate GPX2 assay, and were assessed for general selenocysteine-targeting activity using a thioredoxin reductase (TXNRD1) assay. With this suite of assays, we identified novel GPX1/GPX2- and GPX4-specific inhibitors and can here present a validated pipeline for future discovery research for selenoprotein-targeting agents.
SEQUENCE No. (e.g., 1, 2, 3, etc.); […] (e.g., Cells, Incubation, Reagent, etc.); VALUE; DESCRIPTION.
1; Reagent 1; 3 uL; 333.33 nM GPx4 enzyme or no enzyme control in 1536-well, black, solid Greiner assay plate.
2; Compound; 25 nL; Kalypsis pin tool (Wako USA) equipped with a 1536-well pin head.
3; Incubation; 30 min; room temperature.
4; Reagent 2; 1 uL; 500 nM GR, 5 mM GSH, 2.5 mM NADPH solution
5; Reagent 3; 1 uL; 2.5 mM CHP in 50% EtOH.
6; Detection; Fluorescence; ViewLux microplate reader, excitation 340 nm and emission 450 nm.
7; Incubation; 15 min; room temperature.
8; Detection; Fluorescence; ViewLux microplate reader, excitation 340 nm and emission 450 nm.
NOTES (numbers refer to Sequence numbers above)
1. 3 µL of 333.33 nM GPX4 and 0.016% BSA in assay buffer (50 mM Tris-HCl, 2 mM EDTA (pH 7.5), 150 mM NaCl) was added to columns 3-48 of 1536-well plates using a BioRAPTR Flying Reagent Dispenser (Let's Go Robotics (LGR), Carlsbad, CA). A no-enzyme control (0.01% BSA in TES assay buffer) was added to columns 1-2.
2. 25 nL, library and DMSO controls were added to each well with a pin tool (Kalypsys).
3. The assay plates were incubated for 30 minutes at room temperature.
4. 1 µL of master mix (500 nM glutathione reductase (GR), 5 mM reduced glutathione (GSH), 2.5 mM NADPH in assay buffer) was added.
5. 1 µL of cumene hydroperoxide (CHP) ([2.5 mM] in 50% EtOH) was then added within 5 minutes to initiate the reaction. Final concentrations were: 200 nM GPX4, 1 mM GSH, 0.5 mM CHP, 0.5 mM NADPH, 100 nM GR, 0.01% BSA.
6. Initial fluorescence readout (t=0) at 340/450 nm was measured using a ViewLux multimodal detector (PerkinElmer, Waltham, MA).
8. Endpoint fluorescence readout (t=15) at 340/450 nm was measured 15 min after room temperature incubation.
Turning to `Cc1ccnc(NS(=O)(=O)c2ccc(N)cc2)n1`, the Potency entry is “inactive”.
`O=C(OCC(O)CO)c1ccccc1Nc1ccnc2cc(Cl)ccc12` (stereo not given): the Potency entry is “inactive”.
To `CN(C)CCOc1ccccc1Cc1ccccc1` belongs “inactive”; to `Oc1ccc(Cl)c2cccnc12`, “inactive”.
In the case of `CN(C/C=C/c1ccccc1)Cc1cccc2ccccc12`, the Potency result was “inactive”.
For `CCOC(=O)/C=C(C)/C=C/C=C(C)/C=C/c1c(C)cc(OC)c(C)c1C`, the Potency entry was “inactive”.
`CC(C)(C)CC(C)(C)c1ccc(OCCOCC[N+](C)(C)Cc2ccccc2)cc1`: the Potency entry is “inactive”.
With `C=C1C[C@H]2[C@@H]3C=C(C)C4=CC(=O)CC[C@]4(C)[C@H]3CC[C@]2(C)[C@@]1(OC(C)=O)C(C)=O`, the Potency result was “inactive”.
Turning to `C=CCc1ccc(O)c(OC)c1`, the Potency entry was “inactive”.
For the molecule `CCN(CC)C(=O)/C(C#N)=C/c1cc(O)c(O)c([N+](=O)[O-])c1`, the Potency entry is “inactive”.
As for `COc1cccc(OC)c1C(=O)N[C@@H]1C(=O)N2[C@@H]1SC(C)(C)[C@@H]2C(=O)O`, the Potency entry was “inactive”.
As to `Cc1c(N(C)CS(=O)(=O)O)c(=O)n(-c2ccccc2)n1C`, the Potency is 2000 nM (active).
Take `CC1(C)O[C@@H]2C[C@H]3[C@@H]4C[C@H](F)C5=CC(=O)C=C[C@]5(C)[C@H]4[C@@H](O)C[C@]3(C)[C@]2(C(=O)CO)O1`: the Potency entry is “inactive”.
In the case of `CC(=O)N(O)CCCCCNC(=O)CCC(=O)N(O)CCCCCNC(=O)CCC(=O)N(O)CCCCCN`, the Potency entry is “inactive”.
As for `CC(C)(CO)[C@@H](O)C(=O)NCCCO`, the entry is “inactive”.
Take `CCOC(=O)OC(C)OC1=C(C(=O)Nc2ccccn2)N(C)S(=O)(=O)c2ccccc21` (stereo not given): the Potency entry is “inactive”.
Take `CC(C)NC[C@@H](O)COc1cccc2ccccc12`: the Potency result was “inactive”.
As to `O=c1[nH]c(=O)n([C@H]2C[C@H](O)[C@@H](CO)O2)cc1C(F)(F)F`, the Potency result was “inactive”.
As for `CCCC(=O)O[C@]1(C(=O)CO)CC[C@H]2[C@@H]3CCC4=CC(=O)CC[C@]4(C)[C@H]3[C@@H](O)C[C@@]21C`, the Potency entry was “inactive”.
As for `OC(CCN1CCCCC1)(c1ccccc1)c1ccccc1`, the Potency result was “inactive”.
`C[C@@H]1C[C@H]2[C@@H]3CCC4=CC(=O)C=C[C@]4(C)[C@@]3(F)[C@@H](O)C[C@]2(C)[C@H]1C(=O)CO`: the Potency result is “inactive”.
As for `C[C@@H]1C(=O)NC2=Nc3cccc(Cl)c3CN21`, the Potency result is “inactive”.
Take `CCCCCC=CCC=CCCCCCCCC(=O)OCC`: the Potency result was “inactive”.
As for `CC(=O)c1ccc2c(c1)N(CCCN1CCC(CCO)CC1)c1ccccc1S2`, the Potency entry was “inactive”.
As for `CC(C)COC(=O)c1ccc(N)cc1`, the Potency result is “inactive”.
`CCN(CCCCOC(=O)c1ccc(OC)c(OC)c1)C(C)Cc1ccc(OC)cc1` (stereo not given): the Potency result is “inactive”.
Take `C=C1C(=C/C=C2\CCC[C@]3(C)[C@@H]([C@H](C)/C=C/[C@@H](O)C4CC4)CC[C@@H]23)C[C@@H](O)C[C@@H]1O`: the Potency result is “inactive”.
Take `CC1(C)O[C@@H]2C[C@H]3[C@@H]4CCC5=CC(=O)CC[C@]5(C)[C@@]4(F)[C@@H](O)C[C@]3(C)[C@]2(C(=O)CCl)O1`: the Potency result is “inactive”.
Regarding `CCN1CCCC1=O`, the Potency entry was “inactive”.
As for `CCCCOc1ccc(C(=O)CCN2CCCCC2)cc1`, the Potency entry was “inactive”.
Consider `CCCC1O[C@@H]2C[C@H]3[C@@H]4CCC5=CC(=O)C=C[C@]5(C)[C@H]4[C@@H](O)C[C@]3(C)[C@]2(C(=O)CO)O1` (stereo not given in full), for which the Potency result is “inactive”.
As to `C[C@]12CCC(=O)C=C1CC[C@H]1[C@@H]3CC[C@](O)(C(=O)CO)[C@@]3(C)C[C@H](O)[C@@]12F`, the Potency result was “inactive”.
In the case of `COc1cc(OC)cc(OC)c1`, the Potency result was “inactive”.
Turning to `Oc1cc(O)c2c(c1)O[C@H](c1ccc(O)c(O)c1)[C@H](O)C2`, the Potency entry was “inactive”.
On to `CCC(=O)c1c(O)cc(O)cc1O`, for which the Potency entry was “inactive”.
As to `C#C[C@]1(O)CC[C@H]2[C@@H]3CCC4=CC(=O)CC[C@@H]4[C@H]3CC[C@@]21C`, the Potency entry was “inactive”.
As for `Clc1ccc2c(c1)CCc1cccnc1C2=C1CCNCC1`, the Potency result is “inactive”.
Turning to `COc1ccc(OC)c(C(O)CNC(=O)CN)c1` (stereo not given), the Potency entry was “inactive”.
`CNCC[C@@H](Oc1ccccc1C)c1ccccc1`: the Potency result is “inactive”.
`Oc1c(I)cc(Cl)c2cccnc12`: the Potency result is “inactive”.

The values are drawn from PubChem BioAssay (NCATS).
